How the values were obtained:
[1] = target: T1, Serine/threonine-protein kinase TBK1 (Homo sapiens) (UniProt Q9UHD2); conditions: at 1 µM;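 further: values are mean inhibition of TBK1, screened as part of the GSK published kinase inhibitor set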
T1 sequence (whole entry): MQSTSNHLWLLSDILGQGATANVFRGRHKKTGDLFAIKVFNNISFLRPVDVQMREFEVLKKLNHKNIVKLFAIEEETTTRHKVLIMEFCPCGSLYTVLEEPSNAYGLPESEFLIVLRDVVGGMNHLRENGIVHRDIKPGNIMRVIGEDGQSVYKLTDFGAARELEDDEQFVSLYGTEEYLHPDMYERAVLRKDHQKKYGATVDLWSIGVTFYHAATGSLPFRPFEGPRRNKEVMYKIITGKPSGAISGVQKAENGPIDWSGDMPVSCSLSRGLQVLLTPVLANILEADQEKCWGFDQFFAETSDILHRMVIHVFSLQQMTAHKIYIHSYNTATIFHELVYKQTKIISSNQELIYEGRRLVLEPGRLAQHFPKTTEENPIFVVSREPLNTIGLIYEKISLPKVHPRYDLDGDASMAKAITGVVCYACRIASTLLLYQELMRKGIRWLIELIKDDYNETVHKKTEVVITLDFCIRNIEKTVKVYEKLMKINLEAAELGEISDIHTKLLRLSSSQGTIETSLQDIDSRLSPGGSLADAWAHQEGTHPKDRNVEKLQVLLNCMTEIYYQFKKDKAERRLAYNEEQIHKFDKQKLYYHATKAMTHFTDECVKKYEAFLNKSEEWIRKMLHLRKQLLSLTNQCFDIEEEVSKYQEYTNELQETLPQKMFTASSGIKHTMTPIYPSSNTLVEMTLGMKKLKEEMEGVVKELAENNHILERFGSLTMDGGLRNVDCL

[2] = target: T2, Testis-specific serine/threonine-protein kinase 1 (Homo sapiens) (UniProt Q9BXA7); conditions: at 0.1 µM
T2 sequence (whole entry): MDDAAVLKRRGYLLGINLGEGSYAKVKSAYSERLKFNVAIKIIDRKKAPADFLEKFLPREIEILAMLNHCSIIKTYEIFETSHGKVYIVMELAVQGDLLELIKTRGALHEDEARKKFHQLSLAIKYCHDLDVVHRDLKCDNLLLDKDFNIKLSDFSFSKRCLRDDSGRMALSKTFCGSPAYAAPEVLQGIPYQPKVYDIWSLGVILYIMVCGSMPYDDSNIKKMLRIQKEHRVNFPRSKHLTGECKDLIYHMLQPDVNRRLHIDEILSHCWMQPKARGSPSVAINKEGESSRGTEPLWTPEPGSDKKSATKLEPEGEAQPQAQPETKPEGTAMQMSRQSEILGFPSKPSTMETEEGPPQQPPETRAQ

[3] = target: T2, Testis-specific serine/threonine-protein kinase 1 (Homo sapiens); conditions: at 1 µM
[4] = target: T3, Testis-specific serine/threonine-protein kinase 2 (Homo sapiens) (UniProt Q96PF2); conditions: at 0.1 µM
T3 sequence (whole entry): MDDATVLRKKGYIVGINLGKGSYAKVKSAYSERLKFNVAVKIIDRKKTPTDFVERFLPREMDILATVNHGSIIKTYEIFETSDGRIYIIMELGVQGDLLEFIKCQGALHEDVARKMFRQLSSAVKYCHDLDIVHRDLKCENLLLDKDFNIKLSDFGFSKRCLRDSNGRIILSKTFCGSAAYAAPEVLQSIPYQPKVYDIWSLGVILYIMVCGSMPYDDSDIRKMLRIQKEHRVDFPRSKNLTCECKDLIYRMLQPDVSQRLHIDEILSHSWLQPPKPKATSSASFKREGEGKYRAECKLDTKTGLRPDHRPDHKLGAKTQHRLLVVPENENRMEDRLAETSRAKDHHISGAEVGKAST

[5] = target: T3, Testis-specific serine/threonine-protein kinase 2 (Homo sapiens); conditions: at 1 µM
[6] = target: Casein kinase I isoform alpha (Homo sapiens) (UniProt P48729); conditions: at 0.1 µM
[7] = target: Casein kinase I isoform alpha (Homo sapiens) (UniProt P48729); conditions: at 1 µM
[8] = target: Casein kinase I isoform gamma-1 (Homo sapiens) (UniProt Q9HCP0); conditions: at 0.1 µM
[9] = target: Casein kinase I isoform gamma-1 (Homo sapiens) (UniProt Q9HCP0); conditions: at 1 µM
[10] = target: Casein kinase I isoform gamma-2 (Homo sapiens) (UniProt P78368); conditions: at 0.1 µM
[11] = target: Casein kinase I isoform gamma-2 (Homo sapiens) (UniProt P78368); conditions: at 1 µM
[12] = target: Casein kinase I isoform gamma-3 (Homo sapiens) (UniProt Q9Y6M4); conditions: at 0.1 µM
[13] = target: Casein kinase I isoform gamma-3 (Homo sapiens) (UniProt Q9Y6M4); conditions: at 1 µM
[14] = target: Cyclin-dependent kinase 1 (Homo sapiens) (UniProt P06493); conditions: at 0.1 µM
[15] = target: Cyclin-dependent kinase 1 (Homo sapiens) (UniProt P06493); conditions: at 1 µM
[16] = target: Cyclin-dependent kinase 2 (Homo sapiens) (UniProt P24941); conditions: at 0.1 µM
[17] = target: Cyclin-dependent kinase 2 (Homo sapiens) (UniProt P24941); conditions: at 1 µM
[18] = target: Cyclin-dependent kinase 2 (Homo sapiens) (UniProt P24941); conditions: at 0.1 µM; remark: listed apart in the source
[19] = target: Cyclin-dependent kinase 2 (Homo sapiens) (UniProt P24941); conditions: at 1 µM; remark: listed apart in the source
[20] = target: CDK3/Cyclin E (Homo sapiens) (UniProt P24864+Q00526); conditions: at 0.1 µM;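 further: reported percentages are mean inhibition values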
Sequence of CDK3/Cyclin E (Homo sapiens) (P24864 whole entry, looked up): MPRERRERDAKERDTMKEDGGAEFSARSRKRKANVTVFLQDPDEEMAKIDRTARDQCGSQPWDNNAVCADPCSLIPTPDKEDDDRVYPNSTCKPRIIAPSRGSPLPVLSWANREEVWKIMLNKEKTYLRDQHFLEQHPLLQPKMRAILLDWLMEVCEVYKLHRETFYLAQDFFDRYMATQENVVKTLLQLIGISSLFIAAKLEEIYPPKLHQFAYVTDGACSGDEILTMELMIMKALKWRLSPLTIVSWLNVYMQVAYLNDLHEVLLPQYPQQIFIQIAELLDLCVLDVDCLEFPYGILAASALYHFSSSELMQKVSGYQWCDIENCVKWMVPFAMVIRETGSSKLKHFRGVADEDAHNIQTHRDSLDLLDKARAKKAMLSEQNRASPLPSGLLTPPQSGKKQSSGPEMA
Sequence of CDK3/Cyclin E (Homo sapiens) (Q00526 whole entry, looked up): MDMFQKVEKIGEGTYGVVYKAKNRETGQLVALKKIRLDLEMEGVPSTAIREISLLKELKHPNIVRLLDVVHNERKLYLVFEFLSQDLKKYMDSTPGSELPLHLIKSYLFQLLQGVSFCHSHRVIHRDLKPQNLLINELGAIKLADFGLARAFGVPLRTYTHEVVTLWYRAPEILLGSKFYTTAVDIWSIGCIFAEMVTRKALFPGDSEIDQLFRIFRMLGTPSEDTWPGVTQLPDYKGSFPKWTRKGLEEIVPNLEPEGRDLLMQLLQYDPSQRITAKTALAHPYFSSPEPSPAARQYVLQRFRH

Sequence of Cyclin-dependent kinase 1 (Homo sapiens) (P06493 whole entry, looked up): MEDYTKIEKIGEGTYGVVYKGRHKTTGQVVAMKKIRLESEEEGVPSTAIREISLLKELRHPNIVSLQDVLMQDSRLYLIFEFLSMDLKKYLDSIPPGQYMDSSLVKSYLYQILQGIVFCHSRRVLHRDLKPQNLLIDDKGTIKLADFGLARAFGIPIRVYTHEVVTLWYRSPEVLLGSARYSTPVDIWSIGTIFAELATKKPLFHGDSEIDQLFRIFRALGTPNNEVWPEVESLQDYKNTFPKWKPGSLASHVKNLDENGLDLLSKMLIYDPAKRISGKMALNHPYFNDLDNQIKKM
Sequence of Casein kinase I isoform alpha (Homo sapiens) (P48729 2-337 limits assumed): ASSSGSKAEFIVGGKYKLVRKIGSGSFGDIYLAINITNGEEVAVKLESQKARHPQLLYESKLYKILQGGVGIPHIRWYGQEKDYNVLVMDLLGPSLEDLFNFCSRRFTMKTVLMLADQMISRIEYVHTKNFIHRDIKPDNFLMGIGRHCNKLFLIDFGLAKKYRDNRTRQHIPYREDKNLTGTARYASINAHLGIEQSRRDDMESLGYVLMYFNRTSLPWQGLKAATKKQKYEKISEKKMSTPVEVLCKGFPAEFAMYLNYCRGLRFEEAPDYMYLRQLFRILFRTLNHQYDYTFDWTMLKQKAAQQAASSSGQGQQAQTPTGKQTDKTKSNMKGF
Sequence of Casein kinase I isoform gamma-2 (Homo sapiens) (P78368 whole entry, looked up, canonical isoform): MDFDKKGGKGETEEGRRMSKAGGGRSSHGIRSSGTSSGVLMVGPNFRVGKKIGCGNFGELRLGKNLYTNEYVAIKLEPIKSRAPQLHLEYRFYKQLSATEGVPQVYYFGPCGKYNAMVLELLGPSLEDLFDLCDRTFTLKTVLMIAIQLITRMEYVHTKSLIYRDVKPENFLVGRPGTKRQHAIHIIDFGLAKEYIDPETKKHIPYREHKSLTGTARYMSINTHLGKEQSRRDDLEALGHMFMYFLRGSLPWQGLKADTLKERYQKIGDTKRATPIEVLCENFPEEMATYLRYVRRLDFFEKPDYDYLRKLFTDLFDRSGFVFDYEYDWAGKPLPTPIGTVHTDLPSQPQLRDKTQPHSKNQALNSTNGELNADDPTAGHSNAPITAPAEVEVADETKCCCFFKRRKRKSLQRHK
Sequence of Casein kinase I isoform gamma-3 (Homo sapiens) (Q9Y6M4 whole entry, looked up, canonical isoform): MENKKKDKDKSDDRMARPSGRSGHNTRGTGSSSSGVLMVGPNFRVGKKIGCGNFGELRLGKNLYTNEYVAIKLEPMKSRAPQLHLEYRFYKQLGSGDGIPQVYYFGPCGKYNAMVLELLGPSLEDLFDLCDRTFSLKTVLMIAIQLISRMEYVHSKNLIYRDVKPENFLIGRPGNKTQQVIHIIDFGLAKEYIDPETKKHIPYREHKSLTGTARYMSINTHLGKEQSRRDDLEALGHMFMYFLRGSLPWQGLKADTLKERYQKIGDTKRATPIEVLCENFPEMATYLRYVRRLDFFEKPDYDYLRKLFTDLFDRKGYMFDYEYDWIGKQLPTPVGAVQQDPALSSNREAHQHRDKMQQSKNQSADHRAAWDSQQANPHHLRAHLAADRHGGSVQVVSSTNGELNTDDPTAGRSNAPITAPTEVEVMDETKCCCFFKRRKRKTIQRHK
Sequence of Casein kinase I isoform gamma-1 (Homo sapiens) (Q9HCP0 whole entry, looked up, canonical isoform): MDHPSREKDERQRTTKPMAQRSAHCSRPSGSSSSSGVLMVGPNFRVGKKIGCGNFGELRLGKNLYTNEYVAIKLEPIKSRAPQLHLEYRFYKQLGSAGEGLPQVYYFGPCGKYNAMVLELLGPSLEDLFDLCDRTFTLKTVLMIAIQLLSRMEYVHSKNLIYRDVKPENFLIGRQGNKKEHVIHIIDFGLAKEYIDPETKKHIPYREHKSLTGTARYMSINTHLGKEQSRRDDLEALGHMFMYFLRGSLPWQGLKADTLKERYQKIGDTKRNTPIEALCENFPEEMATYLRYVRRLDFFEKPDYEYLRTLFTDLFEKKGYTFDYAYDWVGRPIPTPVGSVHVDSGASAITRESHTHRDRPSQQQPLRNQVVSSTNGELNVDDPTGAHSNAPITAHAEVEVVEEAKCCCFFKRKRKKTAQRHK

Compound | inhibition [1] | inhibition [2] | inhibition [3] | inhibition [4] | inhibition [5] | inhibition [6] | inhibition [7] | inhibition [8] | inhibition [9] | inhibition [10] | inhibition [11] | inhibition [12] | inhibition [13] | inhibition [14] | inhibition [15] | inhibition [16] | inhibition [17] | inhibition [18] | inhibition [19] | inhibition [20]
Fc1cccc(COc2ccc(Nc3ncnc4sc(-c5cccs5)cc34)cc2Cl)c1 | 2.3% | 0.6% | 1.28% | 0.22% | 0% | -0.37% | 2.33% | 0.39% | -0.08% | 0.42% | 0.26% | -0.15% | 0.1% | 0.75% | 1.12% | -0.17% | 1.85% | 3.98% | 2.92% | -0.06%
COc1ccc(-c2nn3ncccc3c2-c2ccnc(Nc3ccc(Cl)c(C(F)(F)F)c3)n2)cc1 | 2.16% | 2.65% | 4.89% | 2.27% | 5.15% | -4.74% | 0.96% | 1.89% | 2.18% | 1.23% | 1.48% | 2.03% | 0.7% | 0.45% | 0.2% | 1.46% | -2.2% | 1.44% | 1.76% | 1.87%
NCc1ccc(-c2nc(-c3ccc(Cl)c(O)c3)c(-c3ccncc3)[nH]2)cc1 | 1.76% | 0.52% | 0.46% | -0.98% | -1.3% | 3.06% | 15.7% | 0.41% | 2.73% | 0.27% | 2.74% | 0.3% | 3.09% | 1.68% | 3.12% | 1.79% | 0.56% | 1.58% | 2.98% | 0.9%
COc1ccc2cc(-c3c(-c4ccncc4)nc(-c4ccc([S+](C)[O-])cc4)n3C)ccc2c1 (stereo not given) | 3.63% | 3.26% | 1.1% | -0.32% | -0.74% | 1.18% | 3.66% | 3.32% | 2.97% | 2% | 2.6% | 1.16% | 3.28% | 0.99% | 2.01% | 1.21% | 1.86% | 3.23% | 3.44% | 4.02%
O=C1NC(=O)C(c2ccccc2Cl)=C1Nc1cccc(O)c1 | 6.91% | 1.56% | 1.53% | 1.05% | -1.27% | 4.13% | 2.81% | 2.54% | 3.11% | 1.14% | 2.79% | 0.98% | 1.47% | 2.95% | 21% | 3.51% | 20.6% | 3.32% | 18.7% | 2.37%
[O-][S+]1CCN(Cc2ccc(-c3ccc4ncnc(Nc5ccc(OCc6ccccc6)c(F)c5)c4c3)o2)CC1 | 2.87% | 1.77% | 0.49% | 0.63% | -1.37% | 2.43% | 4.39% | 2.09% | 3.44% | 1.93% | 3.2% | 1.87% | 3.97% | 0.66% | 0.48% | 1.07% | -1.12% | 1.88% | 2.86% | 5.36%
Cc1ccc(C(=O)NC2CCCCC2)cc1-c1ccc(C(=O)NCC2CC2)cc1 | 3.86% | 1.44% | -1.51% | -0.17% | -1.47% | 4.32% | 3.89% | 1.72% | 2.66% | 0.35% | 2.68% | 2.21% | 2.73% | 0.67% | 0.28% | 0.88% | 7.52% | 2.63% | 3.98% | 2.34%
CS(=O)(=O)CCNCc1ccc(-c2ccc3ncnc(Nc4ccc(OCc5cccc(F)c5)c(C(F)(F)F)c4)c3c2)o1 | 4.04% | 4.81% | 5.61% | 2.88% | 3.87% | 1.94% | 2.33% | 3.11% | 4.58% | 2.69% | 3.77% | 2.34% | 1.71% | -0.13% | 2% | 5.89% | -0.79% | 1.93% | 3.21% | 2.34%
CCCN1CCC(Oc2cc(Nc3nc(Nc4cccc(F)c4C(N)=O)c4cc[nH]c4n3)c(OC)cc2Cl)CC1 | 2.35% | 21.3% | 57.3% | 7.49% | 26.8% | 0.93% | 12.1% | -0.95% | 8.29% | -0.58% | 6.61% | -0.08% | 20.9% | -0.34% | 0.53% | 1.48% | 5.95% | -0.16% | 0.71% | 0.11%
CCc1cccc(NC(=O)Nc2ccc(Oc3ccc4nc(NC(=O)OC)[nH]c4c3)cc2)c1 | 0.79% | 1.3% | 1.11% | 0.77% | 1.72% | 2.12% | 0.76% | 1.05% | 0.85% | 1.08% | 0.48% | 0.13% | 2.93% | -1.03% | 0.5% | 0.71% | 1.95% | 3.03% | -0.35% | 1.01%
COC(=O)Nc1nc2cc(Oc3cccc(NC(=O)Nc4cc(C(F)(F)F)ccc4F)c3)ccc2[nH]1 | 4.23% | -0.26% | -0.63% | -0.42% | -1.58% | -1.03% | -0.8% | 0.24% | 0.48% | -0.21% | -0.35% | -2.32% | -1.3% | 2.66% | 0.7% | 0.37% | -0.89% | 0.62% | 1.21% | -0.22%
O=C1Nc2ccc(C(=O)c3ccco3)cc2C1=Cc1cc(Cl)c(O)c(Cl)c1 | 40.7% | 1.18% | 3.77% | 1.82% | 1.41% | -0.89% | 5.16% | 2.49% | 4.24% | 1.66% | 5.46% | 1.18% | 6.13% | 2.24% | 7.36% | 2.59% | 19.3% | 4.71% | 15.7% | 0.83%
Cn1cc(C=C2C(=O)Nc3cccnc32)c2ccccc21 | 10.2% | 1.87% | 1.12% | -0.65% | -0.52% | 3.21% | 14.3% | 2.59% | 4.56% | 1.76% | 3.63% | 1.67% | 5.3% | 4.27% | 7.4% | 2.66% | 3.89% | 7.44% | 8.9% | 10.7%

Source: ChEMBL document CHEMBL1961873, “Compounds: GSK PKIS; Assays: Nanosyn kinase panel” (2012)
